Screens deposited in PubChem by National Center for Advancing Translational Sciences (NCATS).
ATXN viability: reduces viability in counter-screen for ATXN expression inhibitors; S2 cells (HEK-293 line with an ATXN2-luciferase reporter) viability, CellTiter-Fluor protease fluorescence, 24 h; Potency, µM (top dose mostly 56.7 µM), most hits filed as cytotoxic; 400,000 compounds, 0.49% hits; also: nearly all actives have a fitted effect of over 40% in size
ATXN2 expr inh: ATXN2 expression inhibition | HEK-293 ATXN2-luciferase reporter, luminescence, 24 h | Potency, µM (series often up to 57 µM), without a hit: at the highest dose activity change, negative = inhibition, usual class: inhibitors | 360,000 compounds, 0.72% hits | AID 1745845; also: % is scaled to controls: 0 for no effect and ±100 for the full control effect; nearly all actives have a fitted effect of over 55% in size
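ATXN2-luciferase reporter cells (luciferase flanked by upstream and downstream ATXN2 gene portions) were treated 24 h at 37 °C with compounds at up to 57 uM. SteadyGlo luminescence gave expression; GF-AFC fluorescence gave viability.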
HepG2 tox: kills HepG2 cells in TGF-b inhibitor counter-screen. AID 588856. Potency, µM (series often up to 46.1 µM), for inactives: at the top dose activity change, negative = cytotoxicity, usual class: cytotoxic. 410,000 compounds, 0.76% hits. HepG2 CAGA-GFP viability, ATP luminescence, 18 h
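CellTiter-Glo luminescence gave cytotoxicity after 18 hours at 37 degrees C. The cells were HepG2 CAGA-GFP in 1% FBS DMEM, stimulated with 500 pg/mL TGF-beta after compound addition. %Activity was normalised to no-cell wells (complete cell-killing) and DMSO (no toxicity), and curves were fitted and classified.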
TGFb inhibitor: inhibitors of TGF-b signaling | HepG2 CAGA-GFP TGF-b/SMAD3 reporter, GFP fluorescence, 18 h; TGF-beta stimulated, 500 pg/mL final | Potency, µM (highest dose often 46.1 µM), without a hit: at the top dose activity, negative = inhibition, actives largely listed as inhibitors | 410,000 compounds, 1.2% hits; also: % is scaled to controls: 0 for no effect and ±100 for the full control effect; nearly all actives have a fitted effect of over 65% in size
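HEPG2 CAGA-GFP cells (1000/well, DMEM with 1% FBS) were pre-incubated 2 h at 37 degrees C, given compound by pin tool, then stimulated with TGF-beta at 500 pg/mL final for 18 h before per-cell GFP fluorescence imaging.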
DT40 TDP1 CPT: growth inhibition of DT40 Tdp1-/-;hTDP1 cells with camptothecin (screen for TDP1 inhibitors) | AID 686979 | chicken DT40 Tdp1-/-;hTDP1 cells + 20 nM CPT, ATP luminescence, 48 h | Potency, µM (top dose mostly 46.2 µM), inactives show top-dose activity change, negative = growth inhibition, most hits filed as inhibitors | 420,000 compounds, 12% hits; also: % is scaled to controls: 0 for no effect and ±100 for the full control effect; nearly all actives have a fitted effect of over 55% in size
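Chicken DT40 Tdp1-/- cells complemented with human TDP1, 400 cells/well, exposed to compounds plus 20 nM camptothecin for at least 48 h at 37 C; viability read as ATP content by CellTiter-Glo luminescence.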
TDP1 cell noCPT: qHTS for Inhibitors of human tyrosyl-DNA phosphodiesterase 1 (TDP1): qHTS in cells in absence of CPT; 420,000 compounds, 15% hits; DT40 Tdp1-/- hTDP1 cells, no CPT, ATP luminescence, 48 h; Potency, µM (titrated, usually from 46.2 µM), inactives show at the top dose activity change, negative = growth inhibition, most hits filed as inhibitors; also: % is scaled to controls: 0 for no effect and ±100 for the full control effect; nearly all actives have a fitted effect of over 55% in size
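Stably hTDP1-transfected Tdp1-null chicken DT40 cells were treated with library compounds minus camptothecin and grown for at least 48 hr at 37 °C, after which cellular ATP was quantified by luminescence.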
* hit, by the source's call; i = inactive; u = inconclusive; x = no result given; [ ] = remark or other dose. Most compounds without a hit are left out; they make up all but 17% or so of the library. Calls follow the shape of the dose curve; as a rule, active = well fitted curve in the direction sought with a large enough effect; inconclusive = small, poorly fitted or top-dose-only effect, or another doubt; inactive = no such curve, though single readings can be large; an effect the other way counts as inactive or inconclusive. Potency is read from the fitted curve at half-maximal effect.

SMILES	ATXN viability	ATXN2 expr inh	HepG2 tox	TGFb inhibitor	DT40 TDP1 CPT	TDP1 cell noCPT
CC(=O)c1cc2c(cc1NS(=O)(=O)c1ccc(C)cc1)OCCO2	i	-32%	-2%	5%	23µM*	21µM*
CCCn1c(=O)n(C)c(=O)c2c(SCc3cc(C(C)=O)ccc3OCC)nc(C3CC3)nc21	i	-18%	-10%	4%	21µM*	26µM*
CN(Cc1ccc(Cl)cc1Cl)C(=O)c1cccc(S(=O)(=O)N2CCN(c3ccccc3)CC2)c1	i	-22%	0%	u	26µM*	16µM*
CCOC(=O)CC(NC(=O)CCc1c(C)nc2cc(-c3ccccc3)nn2c1C)c1ccc(C)cc1 (centres undefined)	u	u	-32%	u	16µM*	18µM*
C/C(Nc1ccc(Cl)c(Cl)c1)=C1/CCOC1=O	i	x	-8%	8%	-4%	u
N#Cc1ccc(CSc2nc3c(c(=O)[nH]2)CCCC3)cc1	i	13%	-2%	17%	u	u
CCOc1cccc(C(=O)N(Cc2ccc(CC)cc2)C2CCS(=O)(=O)C2)c1 (centres undefined)	i	-6%	-22%	-2%	18µM*	u
CCCC[C@@H]1Cc2[nH][nH]c(=O)c2[C@H](c2ccc3ccccc3c2)O1	i	3%	x	x	-1%	18µM*
OC(COc1ccccc1)CN1CCOCC1 (centres undefined)	i	5%	-2%	u	0%	-3%
CN(C)C(CNC(=O)c1ccc(Cl)c(S(=O)(=O)N2CCCCCC2)c1)c1ccccc1 (centres undefined)	i	-32%	-25%	u	u	u
CC(=O)Nc1cccc(-c2csc(Nc3cc(C)ccn3)n2)c1	x	u	-66%	u	u	u
O=C1ON=C(c2ccc(Cl)cc2)/C1=C/c1ccc(O)cc1	u	-8%[11.3 µM]	-46%	u	7.3µM*	12µM*
CCN(CC)CCn1c2c(c(SCC(=O)Nc3cc(C)cc(C)c3)nc1=O)CCC2	i	12%	-4%	11%	2%	-2%
CC(C)CCn1c(=O)c2sccc2n2c(CCCC(=O)Nc3ccc(C(C)C)cc3)nnc12	x	x	-7%	-12%	u	15µM*
COc1ccc(-c2nc(Cn3c(SCc4cccc(Cl)c4)nc4ccncc43)c(C)o2)cc1	i	-17%	-36%	-42%	23µM*	u
CNCCCC1Sc2ccccc2Oc2ccccc21 (centres undefined)	i	u	-67%	8%	u	15µM*
CCn1c(C)c(C(=O)O)c2cc(OC)c3ccccc3c21	i	-13%	1%	0%	-20%	16%
O=C(Nc1ccc(N=Nc2ccccc2)c(NC(=O)C2CCCO2)c1)C1CCCO1 (centres undefined)	i	-37%	-4%	-7%	8.2µM*	21µM*
COC(=O)/C=C/C(=O)N1CCN(c2ccccc2)CC1	i	5%	7%	-4%	10%	3%
N#C/C(=C\c1ccc(-c2ccc([N+](=O)[O-])cc2Br)o1)C(=O)N1CCN(c2ccccc2)CC1	u	-13%	-26%	6%	5%	9%
COc1cc2nc(=S)n3[nH]c(CCn4nc(C)cc4C)nc3c2cc1OC	u	-18%	-65%	-10%	1.6µM*	1.3µM*
O=C(O)C1CC=CCC1C(=O)NCCCCc1ccccc1 (centres undefined)	i	2%	1%	3%	6%	9%
Cc1ccc2c(c1)N(CCCC(=O)NCCCN1CCCC1=O)C(=O)CO2	i	12%	6%	5%	1%	10%
O=C(COC(=O)c1ccccc1O)Nc1cccc2ccccc12	i	-9%	-1%	-3%	-16%	11%
CC1Cc2ccccc2N1C(=O)CSc1nnc(-c2cccc(Cl)c2)o1 (centres undefined)	i	0%	-4%	-1%	15µM*	u
SMILES	ATXN viability	ATXN2 expr inh	HepG2 tox	TGFb inhibitor	DT40 TDP1 CPT	TDP1 cell noCPT
O=C(Nc1c(F)cccc1F)c1cnc(N2CCN(c3ccccn3)CC2)c2ccccc12	u	u	-2%	-24%	23µM*	23µM*
Cc1cc(C(=O)NCc2cc(C(=O)O)co2)co1	i	x	19%	7%	7%	8%
COc1ccc2c(c1)OC(C)CN(CCC(=O)NCC1OCCc3ccccc31)C2 (centres undefined)	i	x	x	x	12%[9.04 µM]	-9%
CC(=O)c1cccc(NC(=O)C2=CC(c3ccc(F)cc3)=NS(=O)(=O)N2C)c1	i	-9%	-19%	-1%	u	u
N#C/C(=C\c1cccc([N+](=O)[O-])c1)c1nnc2n1CCCCC2	i	1%	-13%	4%	u	u
Brc1ccccc1-n1nnc(-c2cnc3ccccc3c2)n1	i	11%	-37%	u	u	18µM*
COc1ccc(C(=O)Nc2ccc(C(=O)Nc3cccc(C)c3)cc2)cc1	10µM*	u	3%	-2%	8%	5%
COc1c(O)cc2oc(-c3ccc(O)cc3)cc(=O)c2c1O	u	17%	-17%	-13%	29µM*	u
Cc1nnsc1C(=O)NC1CCCc2c1cnn2-c1ccccc1F (centres undefined)	i	-29%	-66%	7%	10µM*	18µM*
CN1CCc2nc3sc(C(=O)Nc4cccc(C#N)c4)c(N)c3cc2C1	u	-22%	-17%	u	21µM*	8.2µM*
